# Experimental data from PMC5540273 (PLoS ONE, 2017).
# Like-named read-outs stand apart in the source and are kept apart here.
# Tests used:
# ADCK4 = conditions: concentration: 1 μM, replicates: in singlicate; n = 1
# AKT1 = conditions: concentration: 1 μM, replicates: in singlicate; n = 1
# AKT2 = conditions: n = 1
# AKT3 = conditions: concentration: 1 μM, replicates: in singlicate; n = 1
# ALK = conditions: concentration: 1 μM, replicates: in singlicate; n = 1
# AMPK-alpha1 = system: T1, AMPK-alpha1; conditions: concentration: 1 μM, replicates: in singlicate; n = 1
# T1 construct: gene PRKAA1
# AMPK-alpha2 = system: T2, AMPK-alpha2; conditions: concentration: 1 μM, replicates: in singlicate; n = 1
# T2 construct: gene PRKAA2
# ANKK1 = conditions: concentration: 1 μM, replicates: in singlicate; n = 1
# ARK5 = system: T3, ARK5; conditions: concentration: 1 μM, replicates: in singlicate; n = 1
# T3 construct: gene NUAK1
# ASK1 = system: T4, ASK1; conditions: concentration: 1 μM, replicates: in singlicate; n = 1
# T4 construct: gene MAP3K5
# ASK2 = system: T5, ASK2; conditions: concentration: 1 μM, replicates: in singlicate; n = 1
# T5 construct: gene MAP3K6
# AURKA = conditions: concentration: 1 μM, replicates: in singlicate; n = 1
# AURKB = conditions: concentration: 1 μM, replicates: in singlicate; n = 1
# AURKC = conditions: concentration: 1 μM, replicates: in singlicate; n = 1
# AXL = conditions: concentration: 1 μM, replicates: in singlicate; n = 1
# BIKE = system: T6, BIKE; conditions: concentration: 1 μM, replicates: in singlicate; n = 1
# T6 construct: gene BMP2K
# BLK = conditions: concentration: 1 μM, replicates: in singlicate; n = 1
# BMPR1A = conditions: concentration: 1 μM, replicates: in singlicate; n = 1
# BMPR1B = conditions: concentration: 1 μM, replicates: in singlicate; n = 1
# BMPR2 = conditions: concentration: 1 μM, replicates: in singlicate; n = 1
# [1] = concentration: 1 μM, replicates: in singlicate
# 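Also: KINOMEscan kinase panel screen.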
compound,measurement,setting,value
CCCCc1nn2ncccc2c1-c1ccnc(Nc2ccc(N3CCN(C)CC3)cc2)n1 [GW684941],%Inh,ADCK4,93.1%
same,%Inh,AKT1,0%
same,%Inh,AKT2; [1],0%
same,%Inh,AKT3,0%
same,%Inh,ALK,72%
same,%Inh,AMPK-alpha1,5%
same,%Inh,AMPK-alpha2,9%
same,%Inh,ANKK1,0%
same,%Inh,ARK5,62%
same,%Inh,ASK1,0%
same,%Inh,ASK2,16%
same,%Inh,AURKA,96.7%
same,%Inh,AURKB,80%
same,%Inh,AURKC,82%
same,%Inh,AXL,69%
same,%Inh,BIKE,69%
same,%Inh,BLK,81%
same,%Inh,BMPR1A,0%
same,%Inh,BMPR1B,91%
same,%Inh,BMPR2,0%
Cn1cc(-c2[nH]c3cc(NC(=O)[C@H](N)C4CCCCC4)cc4c3c2C=NNC4=O)cn1,%Inh,ADCK4,0%
same,%Inh,AKT1,60%
same,%Inh,AKT2; [1],45%
same,%Inh,AKT3,36%
same,%Inh,ALK,91.3%
same,%Inh,AMPK-alpha1,94.1%
same,%Inh,AMPK-alpha2,81%
same,%Inh,ANKK1,95.7%
same,%Inh,ARK5,92.2%
same,%Inh,ASK1,0%
same,%Inh,ASK2,0%
same,%Inh,AURKA,100%
same,%Inh,AURKB,99.7%
same,%Inh,AURKC,99.3%
same,%Inh,AXL,99.9%
same,%Inh,BIKE,100%
same,%Inh,BLK,99.5%
same,%Inh,BMPR1A,19%
same,%Inh,BMPR1B,87%
same,%Inh,BMPR2,22%
CCn1c(-c2nonc2N)nc2c(C#CC(C)(C)O)ncc(OCCCCN)c21.O=C(O)C(F)(F)F.O=C(O)C(F)(F)F [GSK507274],%Inh,ADCK4,13%
same,%Inh,AKT1,93.5%
same,%Inh,AKT2; 1 µM,99.1%
same,%Inh,AKT3,72%
same,%Inh,ALK,28%
same,%Inh,AMPK-alpha1,1%
same,%Inh,AMPK-alpha2,0%
same,%Inh,ANKK1,0%
same,%Inh,ARK5,50%
same,%Inh,ASK1,0%
same,%Inh,ASK2,16%
same,%Inh,AURKA,0%
same,%Inh,AURKB,38%
same,%Inh,AURKC,9%
same,%Inh,AXL,0%
same,%Inh,BIKE,26%
same,%Inh,BLK,8%
same,%Inh,BMPR1A,14%
same,%Inh,BMPR1B,0%
same,%Inh,BMPR2,12%
Cc1cccc(NC(=O)Nc2ccc(Oc3ncnc4ccn(C)c34)cc2)c1,%Inh,ADCK4,0%
same,%Inh,AKT1,0%
same,%Inh,AKT2; [1],0%
same,%Inh,AKT3,0%
same,%Inh,ALK,0%
same,%Inh,AMPK-alpha1,9%
same,%Inh,AMPK-alpha2,0%
same,%Inh,ANKK1,0%
same,%Inh,ARK5,0%
same,%Inh,ASK1,0%
same,%Inh,ASK2,0%
same,%Inh,AURKA,0%
same,%Inh,AURKB,94.9%
same,%Inh,AURKC,85%
same,%Inh,AXL,44%
same,%Inh,BIKE,10%
same,%Inh,BLK,0%
same,%Inh,BMPR1A,0%
same,%Inh,BMPR1B,0%
same,%Inh,BMPR2,0%
CN1CCN(Cc2cccc(-c3ccc4c(Nc5ccc(Oc6ccccc6)cc5)ccnc4c3)c2)CC1 [GW578342],%Inh,ADCK4,9%
same,%Inh,AKT1,0%
same,%Inh,AKT2; [1],11%
same,%Inh,AKT3,0%
same,%Inh,ALK,23%
same,%Inh,AMPK-alpha1,8%
same,%Inh,AMPK-alpha2,0%
same,%Inh,ANKK1,6%
same,%Inh,ARK5,0%
same,%Inh,ASK1,0%
same,%Inh,ASK2,0%
same,%Inh,AURKA,6%
same,%Inh,AURKB,0%
same,%Inh,AURKC,9%
same,%Inh,AXL,17%
same,%Inh,BIKE,1%
same,%Inh,BLK,94.8%
same,%Inh,BMPR1A,0%
same,%Inh,BMPR1B,0%
same,%Inh,BMPR2,8%
COc1cccc(-c2ccc3c(NC(=O)C4CC4)n[nH]c3n2)c1 [SB-710903],%Inh,ADCK4,48%
same,%Inh,AKT1,0%
same,%Inh,AKT2; [1],0%
same,%Inh,AKT3,0%
same,%Inh,ALK,29%
same,%Inh,AMPK-alpha1,0%
same,%Inh,AMPK-alpha2,13%
same,%Inh,ANKK1,0%
same,%Inh,ARK5,0%
same,%Inh,ASK1,12%
same,%Inh,ASK2,0%
same,%Inh,AURKA,0%
same,%Inh,AURKB,35%
same,%Inh,AURKC,0%
same,%Inh,AXL,0%
same,%Inh,BIKE,0%
same,%Inh,BLK,0%
same,%Inh,BMPR1A,0%
same,%Inh,BMPR1B,35%
same,%Inh,BMPR2,44%
CCc1ccc(-c2ccc3c(c2)-c2c(cnn2C)S(=O)(=O)N3C)cc1,%Inh,ADCK4,0%
same,%Inh,AKT1,0%
same,%Inh,AKT2; [1],0%
same,%Inh,AKT3,0%
same,%Inh,ALK,0%
same,%Inh,AMPK-alpha1,0%
same,%Inh,AMPK-alpha2,0%
same,%Inh,ANKK1,0%
same,%Inh,ARK5,0%
same,%Inh,ASK1,0%
same,%Inh,ASK2,0%
same,%Inh,AURKA,14%
same,%Inh,AURKB,0%
same,%Inh,AURKC,35%
same,%Inh,AXL,8%
same,%Inh,BIKE,0%
same,%Inh,BLK,0%
same,%Inh,BMPR1A,0%
same,%Inh,BMPR1B,0%
same,%Inh,BMPR2,0%
COc1ccc(-c2coc3ccc(-c4nnc(SCc5ccc(OC)c(C(F)(F)F)c5)o4)cc23)cc1,%Inh,ADCK4,10%
same,%Inh,AKT1,4%
same,%Inh,AKT2; [1],0%
same,%Inh,AKT3,0%
same,%Inh,ALK,0%
same,%Inh,AMPK-alpha1,31%
same,%Inh,AMPK-alpha2,0%
same,%Inh,ANKK1,38%
same,%Inh,ARK5,0%
same,%Inh,ASK1,17%
same,%Inh,ASK2,0%
same,%Inh,AURKA,21%
same,%Inh,AURKB,11%
same,%Inh,AURKC,7%
same,%Inh,AXL,11%
same,%Inh,BIKE,0%
same,%Inh,BLK,7%
same,%Inh,BMPR1A,20%
same,%Inh,BMPR1B,13%
same,%Inh,BMPR2,14%
O=C(Nc1ccccc1F)NC1CCN(c2ccnc(Nc3ccc(F)cc3)n2)CC1 [GSK1379800],%Inh,ADCK4,64%
same,%Inh,AKT1,0%
same,%Inh,AKT2; [1],11%
same,%Inh,AKT3,0%
same,%Inh,ALK,17%
same,%Inh,AMPK-alpha1,14%
same,%Inh,AMPK-alpha2,0%
same,%Inh,ANKK1,1%
same,%Inh,ARK5,0%
same,%Inh,ASK1,4%
same,%Inh,ASK2,17%
same,%Inh,AURKA,15%
same,%Inh,AURKB,0%
same,%Inh,AURKC,54%
same,%Inh,AXL,15%
same,%Inh,BIKE,39%
same,%Inh,BLK,0%
same,%Inh,BMPR1A,8%
same,%Inh,BMPR1B,0%
same,%Inh,BMPR2,12%
Fc1ccc(-c2ncn(C3CCNCC3)c2-c2ccnc(Oc3ccc(-c4ccccc4)cc3)n2)cc1 [SB-245391],%Inh,ADCK4,0%
same,%Inh,AKT1,20%
same,%Inh,AKT2; [1],31%
same,%Inh,AKT3,15%
same,%Inh,ALK,39%
same,%Inh,AMPK-alpha1,7%
same,%Inh,AMPK-alpha2,20%
same,%Inh,ANKK1,7%
same,%Inh,ARK5,1%
same,%Inh,ASK1,23%
same,%Inh,ASK2,12%
same,%Inh,AURKA,53%
same,%Inh,AURKB,39%
same,%Inh,AURKC,0%
same,%Inh,AXL,18%
same,%Inh,BIKE,0%
same,%Inh,BLK,20%
same,%Inh,BMPR1A,18%
same,%Inh,BMPR1B,2%
same,%Inh,BMPR2,46%
